# Results published in PubChem BioAssay (NCI).
# Compounds without any hit were thinned out: in the full panel of roughly 83,000, 20% have a hit.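 Single-dose data. Exposure time 48 hours. Values below 10 considered active.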 A number with no mark means an inactive call. Active and inactive are the calls of the source.
# Tested on: OVCAR-8 ovarian
# Test: NCI-60 one-dose screen, 48 h (100 = growth as untreated, 0 = no growth, -100 = all killed)
# Details: 10 µM unless noted
row,SMILES,growth
1,Nc1ccc(Cl)c2c(=O)c3ccccc3[nH]c12,92.2%
2,COC(=O)c1sc(-c2ccc(C)cc2)cc1O,117%
3,CCOC(=O)CSc1nc2sc3c(c2c(=O)n1-c1ccccc1)CCCCC3,103%
4,O=C1NCCS(=O)(=O)/C1=C\C=C\c1cccc(C(F)(F)F)c1,20.4%
5,COc1cc(/C=C2\C(=O)N(CCOc3cc(O)c4c(=O)cc(-c5ccccc5)oc4c3)c3ccccc32)cc(OC)c1O,69.9%
6,CNC1=C([N+](=O)[O-])C(c2ccc(OC)cc2)C(C#N)=C(c2ccc[nH]2)O1 (stereo not given),99.8%
7,COc1cccc2cc(N(C)c3ncnc4ccccc34)ccc12,6.23% (active)
8,Cc1[nH]c(C(=O)Nc2ccc(C(N)=O)cc2OC(C)C)c(Cl)c1Cl,101%
9,Nc1nc(N)c2c(n1)NC(c1cccc(Nc3ccnc4cc(C(F)(F)F)ccc34)c1)CC(c1ccc(Cl)cc1)=N2 (stereo not given),62.4%
10,COC1=C(OC)C(=O)C(CCCCCCCCCCO)=C(C)C1=O,49.4%
11,O=C1c2c(c3c4cccnc4[nH]c3c3ccc4ccccc4c23)C(=O)N1O,46%
12,CCN1CCN(C(=O)[C@]23CC[C@@H](C)[C@H](C)[C@@H]2C2=CC[C@@H]4[C@@]5(C)C/C(=C/c6ccncc6)C(=O)C(C)(C)[C@@H]5CC[C@@]4(C)[C@]2(C)CC3)CC1,37.4%
13,C=CC(=O)Nc1ccc2ncnc(Nc3cccc(NS(=O)(=O)CCC)c3Cl)c2c1,48.2%
14,COc1ccccc1/C=C/C1=C(C)CCC(c2ccccc2OC)C1C (stereo not given),19.7%
15,CN(C)CCOc1nc2c3cc([N+](=O)[O-])ccc3nn2c2ccccc12,31.5%
16,COc1ccc(-c2nc(SCCC(C)C)nc(N/N=C(/C)c3ccc(N)cc3)c2C#N)cc1,92.7%
17,O=C(c1ccccc1)[C@@H](c1ccccc1)[C@]1(O)C(=O)Nc2ccccc21,92.6%
18,CCOC(=O)C1=C(c2ccccc2)N=C2SC=C(c3cccc([N+](=O)[O-])c3)N2C1c1ccc(O)cc1 (stereo not given),97.9%
19,Cn1nc(-c2ccc(Cl)cc2)nc2c(=O)n(C)c(=O)nc1-2,-58.8% (active)
20,COc1cc(C(=O)/C=C/c2c(-c3cccs3)nc3sc(C)cn23)cc(OC)c1OC,0.3% (active)
21,CSc1nc(N)c2c(n1)NC(c1ccccc1)C1CCc3ccccc3C1=N2 (stereo not given),42.1%
22,COC(=O)c1c(C)nc(C)c2c1C(=O)C(Br)=C(NCCCCO)C2=O,57.7%
23,COc1ccc(S(=O)(=O)Oc2ccc(-c3sc4cc(OS(=O)(=O)c5ccc(OC)cc5)ccc4c3C(=O)c3ccc(OCCN4CCCCC4)cc3)cc2)cc1,108%
24,C=C(c1ccc(C(=O)O)c(F)c1)c1cc2c(cc1C)C(C)(C)C=CC2(C)C,82.8%
25,COc1cc(C2=Nc3c(N)nc(N)nc3NC(c3cccc(Nc4ccnc5cc(C(F)(F)F)ccc45)c3)C2)cc(OC)c1OC (stereo not given),68.8%
